# This excerpt belongs to a sample that is enriched for hits.
# Giardia FBPA inh – inhibitors of Giardia lamblia fructose-1,6-bisphosphate aldolase. A8B2U2. purified Giardia FBPA. Potency, µM (highest dose often 59.6 µM), actives largely listed as inhibitors. 0.71% of 290,000 active. AID 2451; also: nearly all actives have a fitted effect of over 55% in size
# Target sequence (A8B2U2 whole entry, looked up): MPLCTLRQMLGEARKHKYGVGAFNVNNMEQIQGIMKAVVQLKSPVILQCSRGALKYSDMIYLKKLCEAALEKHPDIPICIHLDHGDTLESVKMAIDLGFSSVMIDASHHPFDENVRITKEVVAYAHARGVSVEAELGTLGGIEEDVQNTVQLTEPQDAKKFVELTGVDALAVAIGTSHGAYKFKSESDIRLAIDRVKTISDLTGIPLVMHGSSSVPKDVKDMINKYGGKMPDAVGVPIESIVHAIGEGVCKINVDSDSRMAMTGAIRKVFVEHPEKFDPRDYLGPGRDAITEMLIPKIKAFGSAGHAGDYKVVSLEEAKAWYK
#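 40 nM FBPA preincubated 10 min at RT with compound (up to 57.5 uM final), then substrate plus GAPDH/TPI/NAD/arsenate coupling and diaphorase/resazurin added. Fluorescence read after 20 min at RT, 525/598 nm.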
# LmPK inh – inhibitors of Leishmania mexicana pyruvate kinase. purified LmPK, Kinase-Glo ATP luminescence, 1 h. Q27686. AID 1721. Potency, µM (doses to about 57.5 µM), actives largely listed as inhibitors. 0.37% of 290,000 active
#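 Purified LmPK (0.1 nM) with 0.5 mM PEP and 0.1 mM ADP in imidazole buffer pH 7.2 with MgCl2/KCl, 1 h at room temperature. ATP formed was read by luciferase luminescence and normalized to no-enzyme and uninhibited controls.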
# CHX counter – counter-screen for Shiga toxin inhibitors: cycloheximide protein synthesis inhibition. cell reporter, cycloheximide protein synthesis inhibition counterscreen. max response, %. 12% of 300,000 active; in the data active = max response mostly above about 13%, no sharp cut-off; inactive = mostly below about 14%; also: read at 38.3 µM for the half of the compounds with a filed dose
# Tb PYK inh – inhibitors of Trypanosoma brucei pyruvate kinase | AID 624173 | TbPYK enzyme, Kinase-Glo Plus ATP luminescence, 45 min | 0.12% of 410,000 active | Potency, µM (doses to about 76.8 µM), actives largely listed as inhibitors; also: nearly all actives have a fitted effect of over 50% in size
#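 Glycolytic pyruvate kinase of T. brucei was incubated with substrate, test compound and 130 uM ADP for 45 minutes at room temperature. Luminescent Kinase-Glo Plus signal was measured after 10 minutes.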
# RE007 growth inh – less growth of the S. pombe RE007 Vpr strain. S. pombe RE007 Vpr strain, BacTiter-Glo ATP luminescence, 24 h. Potency, µM (titrated, usually from 92.2 µM), actives largely listed as inhibitors. 0.21% of 360,000 active; active = well fitted falling curve with a large enough effect; inconclusive = small, poorly fitted or top-dose-only effect; inactive = no such curve, though single readings can be large or run the other way; also: nearly all actives have a fitted effect of over 50% in size
#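 Fission yeast strain RE007, carrying one chromosomally integrated HIV-1 vpr copy, was seeded at OD 0.01 in PMG+AL medium with 23 nL pinned compound. After 24 h at 30 °C and 99% humidity, viability was read by BacTiter-Glo luminescence.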
# Shiga toxin inh – inhibitors of Shiga toxin in Vero cells; Vero cells, Shiga toxin protein synthesis inhibition reporter; inhibition, % at 38.7 µM; 9.2% of 290,000 active; in the data active = inhibition mostly above about 28%, no sharp cut-off; inactive = mostly below about 43%
# A number is an active result; n = inactive; u = inconclusive; x = no result shown; [ ] = another dose, or the depositor's remark. Unless noted, calls follow the shape of the dose curve; as a rule, active = well fitted curve in the direction sought with a large enough effect; inconclusive = small, poorly fitted or top-dose-only effect, or another doubt; inactive = no such curve, though single readings can be large; an effect the other way counts as inactive or inconclusive.
SMILES,Giardia FBPA inh,LmPK inh,CHX counter,Tb PYK inh,RE007 growth inh,Shiga toxin inh
N#C/C(=C\c1ccc(N2CCOCC2)o1)c1nc2ccccc2[nH]1,u,n,49,n,n,121
COc1cccc(-c2noc(CCC(=O)Nc3cccnc3)n2)c1,n,n,25,n,n,n
COc1ccc(C(C(=O)NCC2CCCO2)N(Cc2ccccc2)C(=O)CNC(=O)c2ccco2)cc1OC (configuration not stated),n,n,n,n,n,n
Cn1c(CO)cnc1SCc1ccc(F)cc1,n,n,17,n,n,50
c1ccc(-c2noc(CSc3nnnn3C3CCCCC3)n2)cc1,n,n,28,n,n,n
COc1ccc(CC(=O)Nc2cccc(S(=O)(=O)N3CCCCCC3)c2)cc1OC,n,n,n,n,n,n
Cn1c2ccccc2c(=O)c2cc(C#Cc3ccc(N)cc3)ccc21,n,n,40.9,n,n,38.6
CCN(CC)c1ccc(/C=N/NC(=O)Nc2ccccc2)cc1,n,n,34.7,n,n,71.2
CSCCC(N=C(NS(=O)(=O)c1ccc(C)cc1)c1ccccc1)C(=O)O (configuration not stated),n,n,n,n,n,n
Cc1cccn2cc(CSc3ccccc3N)nc12,n,n,31,n,n,n
Cc1cc2c(Nc3ccccc3O)ncnc2s1,x,x,x,n,n,x
COc1ccccc1OCc1csc(NC(=O)c2ccco2)n1,n,n,53,n,n,98
O=C(O)c1cccc(N/N=C/c2sc(N3CCOCC3)nc2-c2ccccc2)c1,n,n,127.7,n,n,176.2
Oc1ccc(Cl)cc1C=NCCc1ccccc1,n,n,15,n,n,57
COc1ccc(Nc2nnc(Cc3ccc(Cl)cc3)c(=O)[nH]2)c(OC)c1,n,n,n,n,n,n
Cc1nc(C(=O)O)cc([N+](=O)[O-])c1C,x,x,x,n,n,x
COc1ccc(C(CNC(=O)Cc2cccs2)N(C)C)cc1 (configuration not stated),n,n,11,n,n,n
Cc1c(C=NNc2ccccc2)[nH]c(=O)[nH]c1=O,x,x,x,n,n,x
CC(C)Cn1cc(C(=O)N2CCN(c3cccc(Cl)c3)CC2)c2c3ccccc3n(C)c2c1=O,x,x,x,n,x,x
O=C(c1ccco1)c1coc2c1cc(O)c1ccccc12,u,n,32,n,n,100
CN1CCN(S(=O)(=O)c2cccc(C(=O)Nc3nc(-c4ccccc4)cs3)c2)CC1,n,n,24,n,n,30
CCC1=C(OC(=O)N(CC)CC)N2C(=O)OC(=NCCOC)[C@]2(C)[C@H]2C1=CC[C@H]1C(=O)N(CC(=O)OC)C(=O)[C@H]12,n,x,x,x,x,x
CCC(=O)C1=C(c2cccc([N+](=O)[O-])c2)N(C(=O)CC)n2c(nnc2-c2ccccc2)S1,x,x,x,n,x,x
CCc1ccc(Nc2ncccc2C#N)cc1,n,n,28,n,n,n
Cc1ccc(Cn2cc(S(=O)(=O)c3cccc(C)c3)c(=O)c3cc(F)c(N4CCOCC4)cc32)cc1,x,x,x,n,x,x
SMILES,Giardia FBPA inh,LmPK inh,CHX counter,Tb PYK inh,RE007 growth inh,Shiga toxin inh
Cc1ccsc1/C=C1\CCC(C2CCCC2)C1=O (configuration not stated),n,n,44,n,n,106
Cc1ccc(Cn2nc(C)cc2C(=O)Nc2ccccc2Cl)cc1,n,n,59,n,n,147
Cn1cc(CC(=O)NCc2ccc(F)cc2)c2ccccc21,n,n,12.2,n,n,n
CC1(C(=O)O)CCCN1C(=O)c1cccc(OC(F)(F)F)c1 (configuration not stated),x,x,x,n,n,x
O=C(CSc1cn[nH]n1)Nc1ccccc1C(=O)O,n,n,n,n,n,n
COc1ccc(C(=O)Oc2cc(/C=N/NC(N)=S)ccc2OC)cc1,x,n,n,n,n,n
CCc1nnc(NC(=O)/C=C/c2cccs2)s1,n,n,17.5,n,n,n
CC(C)c1ccc(C(=O)NNC(=O)c2ccncc2)cc1,n,n,n,n,n,n
COc1cc(NC(=O)Cc2nn(C)c(=O)c3ccccc23)cc(OC)c1OC,n,n,19.7,n,n,n
CCCOc1ccc([N+](=O)[O-])c(N)c1,n,n,n,n,n,n
O=C(NCC(c1cccnc1)N1CCOCC1)Oc1ccccc1 (configuration not stated),n,n,24,n,n,75
CCOC(=O)Cc1csc(NC(=O)CC)n1,n,n,n,n,n,n
O=C(CCC1CCCN(C(=O)Cc2cccc(F)c2)C1)N1CCN(c2ccccn2)CC1 (configuration not stated),n,n,49.9,n,n,70.6
COC(=O)Cn1ncn2c(cc3oc(C)cc32)c1=O,n,n,40,n,n,76
CCOc1ccc(C(=O)Nc2ccc3nc(N4CCN(CC)CC4)cc(C)c3c2)cc1,n,n,n,n,n,n
Nc1nc(CSc2ncn(-c3ccccc3)n2)cs1,n,n,38.3,n,n,92.4
COc1ccc(-c2oc3ccc(N4CCOCC4)cc3c2/C=C/c2ccc(OC)c(OC)c2)cc1,n,n,11.7,n,n,29.6
CC(C)C[C@H]1COc2cccc(N3CCC[C@H]3CO)c2S(=O)(=O)N1,x,x,x,n,n,x
CCN(c1ccc(NC(=O)COC(=O)c2ccc(C)s2)cc1)C(C)C,n,n,19,n,n,n
COc1ccccc1C1c2c(-c3ccc(Cl)cc3)n[nH]c2C(=O)N1c1ccc(C)cc1 (configuration not stated),x,x,x,n,x,x
Cc1ccccc1-c1nc(SCC(=O)NCc2ccco2)c2c(=O)n(C)c(=O)n(C)c2n1,x,x,x,n,x,x
O=C(/C=C/c1ccccc1)N1CCOCC1,n,n,n,n,n,n
C=CCn1c(=NC(=O)C2CCCCC2)sc2cc(NC(C)=O)ccc21,n,n,n,n,n,n
COc1ccc(N=Cc2oc3ccc4ccccc4c3c2O)cc1,n,n,50.0,n,n,71.5
Cc1cc(C)n(-c2ncc(-c3ccccc3)nn2)n1,n,n,57,n,n,90
SMILES,Giardia FBPA inh,LmPK inh,CHX counter,Tb PYK inh,RE007 growth inh,Shiga toxin inh
COc1ccc(C)cc1NC(=O)C1COc2ccccc2C1 (configuration not stated),x,x,x,n,x,x
O=c1oc(CCO)cc2ccccc12,x,x,x,n,n,x
COC(=O)c1ccc(C(NC(=O)OCc2ccccc2)/C(F)=C/[C@@H](C)C(=O)N[C@@H](CO)Cc2ccccc2)cc1 (some centres not stated),n,x,x,x,x,x
CN1CCC2(CC1)N=C(c1ccc(F)cc1)C(=S)N2C(=O)c1ccc(C(C)(C)C)cc1,n,n,n,u,u,n
COc1ccc2nc(NC(=O)c3c(C)noc3C)sc2c1,x,x,x,n,u,x
Cc1cc(=O)n(Cc2cccc(Cl)c2)c2c1c(C)nn2C,x,x,x,n,x,x
C/C(=N/NC(=O)c1cc(C)[nH]n1)c1ccncc1,n,n,17.1,n,n,49.0
Cc1cc(/C=C(\C#N)C(=O)NCc2ccccc2)c(C)[nH]1,x,x,x,n,n,x
CC1(C)CN=C(N(C(=O)Nc2ccccc2)c2ccccc2F)S1,n,n,17,n,n,62
Cc1ccc2nc(SCC(=O)Nc3cc(C)on3)[nH]c2c1,n,n,n,n,n,n
O=C(CSc1n[nH]c(-c2ccc(Br)cc2)n1)N1CCOCC1,x,x,x,n,n,x
